Assay [1] is described as follows: AP1 Signaling Pathway (AID 357; active = well fitted curve in either direction with a large enough effect, not every such curve was filed as active; also: % is scaled to controls: 0 for no effect and ±100 for the full control effect). The note with it: ME-180 AP-1-bla reporter, EGF-induced, beta-lactamase ratio, 5 h; at 38 µM (top of the series). The method in brief: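 Titration-series screen for positive or negative modulators of EC50 EGF-induced signaling in ME-180 cells carrying an AP-1-driven beta-lactamase reporter. After 5 hours at 37 degrees Celsius, CCF4 460nm/530nm emission ratio gave %Activity; AC50 values derived.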

In assay [2] the target is Cytochrome P450 1A2 (Homo sapiens) (UniProt P05177). The experiment in a line: p450-cyp1a2 (AID 410; calls by dose curve; also: potency is read from the fitted curve at half-maximal effect). In outline:
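Human CYP1A2 (20nM) demethylated Luciferin-ME at its Km (100uM) in 100mM KPO4. After 10 min compound preincubation, NADPH regeneration ran the reaction 60 min at room temperature. Luciferin was read by luminescence, normalized to 57 uM furafylline.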

Assay [3] is described as follows: NFAT Signaling Pathway (AID 444; active = well fitted curve in either direction with a large enough effect, not every such curve was filed as active;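 also: carbachol stimulus at about its EC50 of 1 µM final; % is scaled to controls: 0 for no effect and ±100 for the full control effect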). Particulars: Jurkat NFAT-bla M1, carbachol, beta-lactamase ratio, 5 h; at 38 µM (top of the series). In outline: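 Read-out: CCF4 FRET ratio (460 nm/530 nm) after 1 h RT dye loading, used for %activity and AC50 from titration series. Cells: Jurkat NFAT-β-lactamase/M1 line, treated with compound plus 1 uM carbachol for 5 h, 37 °C.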

A short description of assay [4]: Stat Signaling Pathway (AID 446; active = well fitted curve in either direction with a large enough effect, not every such curve was filed as active;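 also: ME-180 cervical cancer cells given 40 pM IL-6 alongside compound; SIE-controlled beta-lactamase reporter measured as 460/530 nm FRET emission ratio; % is scaled to controls: 0 for no effect and ±100 for the full control effect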). The note with it: ME-180 (cervical carcinoma) SIE beta-lactamase reporter, IL-6 stimulated, 5 h; at 38 µM (top of the series). In outline:
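ME-180 SIE-bla cells; overnight plating; cpd + IL-6 40 pM, 5 h, 37 C; LiveBLAzer 2.5 h RT; 460/530 nm emission ratio. Normalized to 300 pM IL-6 and 125 nM JAK inhibitor controls.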

Assay [5] addresses Glucocorticoid receptor (Homo sapiens) (UniProt P04150). The experiment in a line: GR-GFP Redistribution (AID 450;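 active = compounds whose dose series gives a full or clear partial fitted curve of increased nuclear translocation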; also: potency is read from the fitted curve at half-maximal effect). The note with it: U2OS GR-GFP nuclear translocation, laser cytometry, 2 h.
The target is the same in assay [6]. The experiment in a line: GR-EFC Redistribution (AID 451; calls by dose curve; also: potency is read from the fitted curve at half-maximal effect). Particulars: CHO-K1 GR-EFC translocation, beta-gal luminescence, 2 h. The method in brief:
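Translocation of GR-ED fusion to nuclear EA restores b-gal, read by luminescence after 1 h room-temperature detection. Engineered CHO-K1 biosensor cells, 1,000/well, exposed 2 h at 37 C to titrations up to 46 uM final.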

The target of assay [7] is Mitogen-activated protein kinase 10 (Mus musculus) (UniProt Q61831). Put plainly: JNK3 AlphaScreen Assay (AID 530; active = well fitted curve in either direction with a large enough effect, not every such curve was filed as active;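 also: kinase came from lysate of stimulated human HepG2 cells; signal reports phosphorylation of biotinylated GST-cJun 1-79 at Ser73 with 10 µM ATP; % is scaled to controls: 0 for no effect and ±100 for the full control effect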). The method in brief: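 Room-temperature AlphaScreen kinase assay; pre-activated HepG2 lysate as JNK3 source, biotin-GST-cJun(1-79) substrate, 10 uM ATP, compound 15 min preincubation.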
In general terms: Alpha assays give light when donor and acceptor beads are brought close together.

Assay [8] has as its target 3',5'-cyclic-AMP phosphodiesterase 4B (Homo sapiens) (UniProt Q07343). Put plainly: qHTS Assay for Inhibitors of PDE-IV (AID 607; active = well fitted activation curve with a large enough effect in the main read-out, with a control signal flat, not every such curve was filed as active; also: % of control where 0% means no effect). In outline: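 ACTOne HEK293 cells carry a modified cAMP-gated CNG channel and express endogenous PDE4; plated 1000 cells/well, compounds up to 22.9 uM final. Membrane-potential dye fluorescence (ex 535/em 590) was read; parental cells received 10 uM forskolin + 100 uM RO 20-1724.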

Assay [9] has as its target Guanine nucleotide-binding protein G(i) subunit alpha-1 (Homo sapiens) (UniProt P63096). The experiment in a line: qHTS Assay for Inhibitors of RGS12 GoLoco Motif Activity (Green Fluorophore) (AID 879).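 Also: 0% = labeled peptide with Gαi1 and full inhibition = labeled peptide alone without protein; negative values mean loss of peptide binding seen as reduced polarization.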 In outline:
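Fluorescence polarization assay: 50 nM Gαi1 with 10 nM FITC-labeled RGS12 GoLoco peptide in 10 mM Tris pH 7.5, 150 mM NaCl, 0.1 mM GDP, 0.05% NP40, 10 min at room temperature with compound.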

Assay [10] in a line: qHTS Assay for Identification of Small Molecule Antagonists for Thrombopoietin (TPO) Signaling Pathway (AID 918). Also: potency is read from the fitted curve at half-maximal effect; nearly all actives have a fitted effect of over 60% in size. Particulars: TPO-dependent cell signaling reporter, antagonist mode. The method in brief:
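Murine Ba/F3 cells stably expressing human TPO receptor and a Glycoprotein IIb promoter–luciferase reporter were IL-3-starved overnight, treated with compounds plus TPO (26 pM final, its EC50) for 24 hrs at 37 C, then read by luminescence.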
(qHTS replaces the single test concentration by a dilution series.)

For assay [11], the target named is Muscarinic acetylcholine receptor M1 (Rattus norvegicus) (UniProt P08482). Put plainly: qHTS Assay for Antagonists of Acetylcholine Muscarinic M1 Receptor: Kinetic Measurement of Intracellular Calcium Response (AID 943).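 Also: Fluo-4 calcium signal as peak divided by basal fluorescence over 4 min; nearly all actives have a fitted effect of over 75% in size.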 In outline: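 CHO cells stably expressing rat M1 were loaded with no-wash Fluo-4 dye for 1 h at 37C, pre-incubated 10 min with compound, then challenged with EC80 carbachol (100 nM final); kinetic calcium read 4 min, peak/basal ratio.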
Muscarinic acetylcholine receptor M1 (Rattus norvegicus), sequence (P08482 whole entry, looked up): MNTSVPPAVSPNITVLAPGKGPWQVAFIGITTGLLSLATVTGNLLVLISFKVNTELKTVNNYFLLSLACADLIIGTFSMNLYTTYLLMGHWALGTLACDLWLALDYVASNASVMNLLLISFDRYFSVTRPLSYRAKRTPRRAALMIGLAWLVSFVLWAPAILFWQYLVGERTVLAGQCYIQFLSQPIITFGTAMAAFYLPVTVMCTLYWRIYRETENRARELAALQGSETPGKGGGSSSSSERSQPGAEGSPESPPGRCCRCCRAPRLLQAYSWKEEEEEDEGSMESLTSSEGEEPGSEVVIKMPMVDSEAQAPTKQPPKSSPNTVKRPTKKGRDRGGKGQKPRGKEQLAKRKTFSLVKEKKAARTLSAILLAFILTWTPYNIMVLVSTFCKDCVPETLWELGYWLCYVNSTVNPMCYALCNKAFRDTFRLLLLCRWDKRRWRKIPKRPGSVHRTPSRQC

Assay [12] shares this target. Put plainly: qHTS Assay for Antagonists of Acetylcholine Muscarinic M1 Receptor: Measurement of IP-One Response (AID 944). Also: nearly all actives have a fitted effect of over 75% in size. In outline: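 CHO cells expressing rat M1 receptor, recovered overnight, were pre-incubated 10 min with compound, then stimulated 30 min with carbachol at EC80 (200 nM) in LiCl-containing buffer, pH 7.4. IP1 accumulation was read by HTRF (620/665 nm).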

Assay [13] has as its target Pyruvate kinase (Leishmania mexicana) (UniProt Q27686). The experiment in a line: qHTS Validation Assay for Activators of Leishmania Mexicana Pyruvate Kinase (AID 959). In outline:
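An endpoint luciferase assay: 0.2 nM LmPYK E451W turns over 0.5 mM PEP with 0.1 mM ADP for 1 h at room temperature, pH 7.2, before PKLight addition. Values are normalized to DMSO-only wells.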

Assay [14] concerns the target Alpha-galactosidase A (Homo sapiens) (UniProt P06280). Put plainly: Counterscreen for Glucocerebrosidase Inhibitors: qHTS Assay for Human alpha-Galactosidase at pH 4.5 (AID 992). Also: 0% is about no effect. In outline: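 Enzyme at 2 nM final was combined with compound (0.7 nM to 77 uM) and 80 uM 4-methylumbelliferyl alpha-D-galactopyranoside in 50 mM citric acid, 0.005% Tween-20, pH 4.5. After 20 min at room temperature, fluorescence was read (Ex 365/Em 440 nm); AC50 came from Hill fits.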
Background: A counterscreen serves to expose hits that act by an unwanted route or on another target.

Assay [15] addresses alpha-glucosidase (Oryza sativa, rice) (UniProt Q653V4). Put plainly: Counterscreen for Glucocerebrosidase Inhibitors: qHTS Assay for Rice alpha-Glucosidase at pH 5.0 (AID 997).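 Also: 0% = full activity with enzyme and -100% = basal without enzyme.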 In outline:
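Rice alpha-glucosidase (4 nM final) with 400 uM 4-methylumbelliferyl-alpha-D-glucopyranoside in citrate buffer pH 5.0, 20 min at room temperature, stopped at pH 10; fluorescence 365/440 nm, compounds 0.7 nM–77 uM, AC50 from Hill fits.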

Assay [16] is described as follows: qHTS Assay for Lipid Storage Modulators (AID 1519; calls by dose curve). The note with it: Drosophila S3 cells, BODIPY lipid droplet/cell ratio, laser cytometry, cells loaded with oleic acid. The method in brief:
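Cells seeded at 5,000 per well were treated with compounds over a concentration series and loaded with oleic acid (400 uM, as added). Lipid droplet fluorescence (488 nm excitation, 500-530 nm channel) was read by laser-scanning cytometry and normalized to 20 uM Triacsin C.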

For assay [17], the target named is DNA repair nuclease/redox regulator APEX1 (Homo sapiens) (UniProt P27695). Put plainly: qHTS Validation Assay for Inhibitors of the Human Apurinic/apyrimidinic Endonuclease 1 (APE1) (AID 1705). In outline:
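Human APE1 was preincubated with compound for 15 min at room temperature, then 50 nM (final) THF-abasic double-stranded DNA substrate bearing 5'-TAMRA and 3'-BHQ-2 was added. Incision-driven fluorescence rise (ex 525/em 598 nm) was read kinetically.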

Records with an inconclusive call do not appear. The source made the active and inactive calls. Unless noted, calls follow the shape of the dose curve; as a rule, active = well fitted curve in the direction sought with a large enough effect; inconclusive = small, poorly fitted or top-dose-only effect, or another doubt; inactive = no such curve, though single readings can be large; an effect the other way counts as inactive or inconclusive.

Glucocorticoid receptor (Homo sapiens), sequence (P04150 whole entry, looked up): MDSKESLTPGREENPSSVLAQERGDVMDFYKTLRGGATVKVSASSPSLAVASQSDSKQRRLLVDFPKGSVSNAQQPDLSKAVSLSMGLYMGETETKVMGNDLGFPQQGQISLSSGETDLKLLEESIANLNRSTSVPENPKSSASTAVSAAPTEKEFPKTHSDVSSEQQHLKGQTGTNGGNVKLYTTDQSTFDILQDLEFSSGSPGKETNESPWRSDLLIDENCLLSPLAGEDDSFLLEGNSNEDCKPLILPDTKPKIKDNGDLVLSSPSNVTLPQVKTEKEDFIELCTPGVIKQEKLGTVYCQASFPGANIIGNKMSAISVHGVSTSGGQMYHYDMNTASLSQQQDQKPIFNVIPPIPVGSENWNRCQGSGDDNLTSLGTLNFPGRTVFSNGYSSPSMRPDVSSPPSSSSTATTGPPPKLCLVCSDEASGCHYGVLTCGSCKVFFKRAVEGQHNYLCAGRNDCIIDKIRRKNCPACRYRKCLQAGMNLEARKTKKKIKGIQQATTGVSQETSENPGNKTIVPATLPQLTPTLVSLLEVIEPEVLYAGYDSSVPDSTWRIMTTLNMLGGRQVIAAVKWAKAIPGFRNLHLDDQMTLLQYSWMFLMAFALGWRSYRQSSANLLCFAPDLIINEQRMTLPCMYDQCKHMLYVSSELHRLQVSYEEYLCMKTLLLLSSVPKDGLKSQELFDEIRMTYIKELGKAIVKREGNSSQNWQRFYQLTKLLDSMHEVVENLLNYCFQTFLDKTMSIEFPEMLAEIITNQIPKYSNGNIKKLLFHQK
3',5'-cyclic-AMP phosphodiesterase 4B (Homo sapiens), sequence (Q07343 whole entry, looked up): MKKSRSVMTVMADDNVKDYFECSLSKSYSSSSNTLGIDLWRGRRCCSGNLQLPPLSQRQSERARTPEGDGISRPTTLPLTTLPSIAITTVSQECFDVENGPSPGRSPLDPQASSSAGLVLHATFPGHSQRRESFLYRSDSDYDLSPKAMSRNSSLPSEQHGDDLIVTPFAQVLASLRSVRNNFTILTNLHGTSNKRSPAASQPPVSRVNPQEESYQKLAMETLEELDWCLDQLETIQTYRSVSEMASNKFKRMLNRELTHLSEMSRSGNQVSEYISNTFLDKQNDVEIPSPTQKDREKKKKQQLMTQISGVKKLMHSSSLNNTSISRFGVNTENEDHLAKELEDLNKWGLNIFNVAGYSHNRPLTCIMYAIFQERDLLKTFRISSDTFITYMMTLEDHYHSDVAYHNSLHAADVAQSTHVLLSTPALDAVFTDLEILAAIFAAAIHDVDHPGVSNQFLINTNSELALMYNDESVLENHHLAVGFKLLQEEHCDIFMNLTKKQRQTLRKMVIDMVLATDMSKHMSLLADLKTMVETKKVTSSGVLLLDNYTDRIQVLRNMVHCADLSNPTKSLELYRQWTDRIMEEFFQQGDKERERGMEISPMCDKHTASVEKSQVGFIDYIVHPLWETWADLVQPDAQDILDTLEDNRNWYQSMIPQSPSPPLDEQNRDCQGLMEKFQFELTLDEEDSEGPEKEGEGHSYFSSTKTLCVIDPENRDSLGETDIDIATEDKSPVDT
Guanine nucleotide-binding protein G(i) subunit alpha-1 (Homo sapiens), sequence (P63096 whole entry, looked up): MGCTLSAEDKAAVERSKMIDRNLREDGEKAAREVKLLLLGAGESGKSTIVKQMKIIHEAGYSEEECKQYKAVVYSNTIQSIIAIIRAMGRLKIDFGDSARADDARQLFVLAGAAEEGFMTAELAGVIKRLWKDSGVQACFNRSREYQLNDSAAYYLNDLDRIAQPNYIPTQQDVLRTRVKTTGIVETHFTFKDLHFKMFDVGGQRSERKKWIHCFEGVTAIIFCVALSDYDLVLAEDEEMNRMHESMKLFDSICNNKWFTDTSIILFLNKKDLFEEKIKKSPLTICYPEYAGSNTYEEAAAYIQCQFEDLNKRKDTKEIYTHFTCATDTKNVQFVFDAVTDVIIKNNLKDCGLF
Pyruvate kinase (Leishmania mexicana), sequence (Q27686 2-499 E452W): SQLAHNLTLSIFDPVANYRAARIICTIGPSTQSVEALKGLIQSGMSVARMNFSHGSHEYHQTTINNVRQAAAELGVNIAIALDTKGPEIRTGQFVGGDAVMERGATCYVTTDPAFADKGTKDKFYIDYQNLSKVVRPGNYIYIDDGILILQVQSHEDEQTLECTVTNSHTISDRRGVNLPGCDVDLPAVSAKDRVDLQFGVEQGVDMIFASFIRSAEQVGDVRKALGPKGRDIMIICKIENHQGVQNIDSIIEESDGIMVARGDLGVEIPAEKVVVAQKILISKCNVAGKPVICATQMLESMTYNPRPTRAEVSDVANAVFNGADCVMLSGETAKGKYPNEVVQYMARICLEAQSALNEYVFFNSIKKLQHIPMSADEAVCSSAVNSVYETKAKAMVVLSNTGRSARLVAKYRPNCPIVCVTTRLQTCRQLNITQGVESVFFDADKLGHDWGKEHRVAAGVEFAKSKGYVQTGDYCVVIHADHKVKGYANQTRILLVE
Alpha-galactosidase A (Homo sapiens), sequence (P06280 whole entry, looked up): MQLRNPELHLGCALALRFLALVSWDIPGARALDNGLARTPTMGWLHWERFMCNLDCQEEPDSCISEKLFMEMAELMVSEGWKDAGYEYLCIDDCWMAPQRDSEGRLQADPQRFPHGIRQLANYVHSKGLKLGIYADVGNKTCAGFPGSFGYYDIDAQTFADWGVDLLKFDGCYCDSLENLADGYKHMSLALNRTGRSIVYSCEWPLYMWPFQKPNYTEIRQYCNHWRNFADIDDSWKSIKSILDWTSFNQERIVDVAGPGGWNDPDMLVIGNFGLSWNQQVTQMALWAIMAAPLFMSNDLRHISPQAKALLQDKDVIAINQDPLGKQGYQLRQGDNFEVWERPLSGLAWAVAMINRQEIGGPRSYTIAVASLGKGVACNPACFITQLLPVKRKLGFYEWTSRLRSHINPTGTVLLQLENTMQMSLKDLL
DNA repair nuclease/redox regulator APEX1 (Homo sapiens), sequence (P27695 whole entry, looked up): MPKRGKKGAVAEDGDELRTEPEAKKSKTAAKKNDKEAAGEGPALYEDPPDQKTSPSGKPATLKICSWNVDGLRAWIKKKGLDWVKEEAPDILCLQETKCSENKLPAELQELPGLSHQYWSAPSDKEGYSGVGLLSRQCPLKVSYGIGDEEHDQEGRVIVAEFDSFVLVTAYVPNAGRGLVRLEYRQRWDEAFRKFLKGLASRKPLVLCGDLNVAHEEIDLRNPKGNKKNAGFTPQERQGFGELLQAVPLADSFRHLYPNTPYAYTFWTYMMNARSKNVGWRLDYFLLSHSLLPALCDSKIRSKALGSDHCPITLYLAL
Cytochrome P450 1A2 (Homo sapiens), sequence (P05177 whole entry, looked up): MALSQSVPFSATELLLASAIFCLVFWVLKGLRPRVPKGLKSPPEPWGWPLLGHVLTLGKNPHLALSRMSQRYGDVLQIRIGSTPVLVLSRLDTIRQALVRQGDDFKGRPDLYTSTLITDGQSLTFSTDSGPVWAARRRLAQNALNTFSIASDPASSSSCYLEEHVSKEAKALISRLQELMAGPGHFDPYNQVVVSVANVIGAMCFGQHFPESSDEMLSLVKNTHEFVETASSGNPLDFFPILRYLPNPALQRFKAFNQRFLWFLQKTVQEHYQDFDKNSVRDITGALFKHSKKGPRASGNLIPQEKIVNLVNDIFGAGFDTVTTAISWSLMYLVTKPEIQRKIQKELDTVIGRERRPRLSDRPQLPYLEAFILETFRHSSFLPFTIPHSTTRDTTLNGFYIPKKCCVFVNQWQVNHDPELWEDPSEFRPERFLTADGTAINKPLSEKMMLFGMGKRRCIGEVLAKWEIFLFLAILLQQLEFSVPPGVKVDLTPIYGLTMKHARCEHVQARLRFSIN

As to `S=C(Nc1ccccc1)Nc1nccs1`, the activity change, negative = inhibition in [1] was -16.9% (inactive); in assay [3], 0.515% (inactive); in assay [16] (at 57.5 µM (top of the series)), -0.0683% (inactive). The Potency in assay [2] is 794 nM (active); in [5] it was > 46 µM (inactive); in assay [6], > 46 µM (inactive); in [10], 20 µM (active). Besides, the activity, negative = inhibition in [4] was 11.6% (inactive). The Potency result in assay [7], in [8], in assay [11], in [12], in assay [13] and in assay [17] was “inactive” in each case. For the same compound, the compound was classed as inactive in [9], in [14] and in [15]. The max response in [16] (measured here: cell count channel max response) is -12.9%; in [16] (measured here: lipid channel max response), -14.9%.

The values are drawn from PubChem BioAssay (NCATS).
